In all, about 39,000 sequences were measured (“fluorescence intensity (a.u.)”: median about 4,300, highest 2% from about 39,000 on). The full list was thinned out, with the highest values kept by preference.
Target: T1, OsSMF1 (Oryza sativa, UniProt Q6ZLB0 1-436)
T1 sequence: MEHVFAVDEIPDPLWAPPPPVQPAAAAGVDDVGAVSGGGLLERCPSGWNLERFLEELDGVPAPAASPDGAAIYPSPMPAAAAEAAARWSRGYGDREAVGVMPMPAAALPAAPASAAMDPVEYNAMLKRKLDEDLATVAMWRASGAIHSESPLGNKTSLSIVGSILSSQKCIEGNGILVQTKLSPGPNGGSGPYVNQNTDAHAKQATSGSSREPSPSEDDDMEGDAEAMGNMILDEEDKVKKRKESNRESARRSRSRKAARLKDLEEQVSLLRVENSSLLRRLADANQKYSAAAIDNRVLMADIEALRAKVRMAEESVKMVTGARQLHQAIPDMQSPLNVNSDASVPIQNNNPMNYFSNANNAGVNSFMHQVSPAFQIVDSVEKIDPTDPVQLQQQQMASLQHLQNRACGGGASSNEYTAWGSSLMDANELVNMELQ
Assay: protein-binding microarray (RPBM); PBS, 2% BSA, 51.3 ng/ul salmon testes DNA, 50 uM zinc acetate, 200 nM TF, 25 C, 1 h; high values mean tight binding
Settings: protein: recombinant; tags: N-terminal polyhistidine and DsRed monomer fusion (pET32a); chain copies: 2; label: CyDye5-dUTP incorporated in the synthesized complementary strand; 3' TTTTT single-stranded linker to array surface; dsDNA, one strand shown
Outline: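 Transcription factors, each fused N-terminally to a polyhistidine tag and DsRed, were expressed in E. coli BL21-CodonPlus and purified on Ni–NTA. A custom Agilent array was made double-stranded by primer extension with Cy5-dUTP and blocked with 2% BSA. It was incubated with 200 nM protein in PBS, 2% BSA, salmon testes DNA and 50 µM zinc acetate at 25 °C for 1 h, then washed. The binding signal is per-feature fluorescence intensity (arbitrary units) read on an Axon 4000B scanner.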

Compared with “TACGCCGTTACGTGGTATGGTGTTGTGCCATTTCAGTCGGCGGAGTCACCTAGTGCAG”, “AGAAAATGTGGAATGACGCAAATGCCCTTCTGCCTCCTCGCGGAGTCACCTAGTGCAG” is higher in binding signal: 3500 fluorescence intensity (a.u.) for the first, 5440 fluorescence intensity (a.u.) for the second.

Compared with “GATTGCAGCCGCCGCCTGCGTCGGTCCAGTCACCATTGGCCGGAGTCACCTAGTGCAG”, “ACTAAATCCTCAACCACCTCATATGTTTATGTACCATCGACGGAGTCACCTAGTGCAG” is lower in binding signal: 6870 fluorescence intensity (a.u.) for the first, 3510 fluorescence intensity (a.u.) for the second.

Going from “GCGCAAGTTCTCCACAAGCCACCTCGATCGATCTCCATTGCGGAGTCACCTAGTGCAG” to “GTCAGTCACCGCCCTGTGGGGCCCACCCACCCGCGCCGTCCGGAGTCACCTAGTGCAG”, the binding signal rises from 3420 fluorescence intensity (a.u.) to 9640 fluorescence intensity (a.u.).

First: TTCAGATGTACAATTTTGCTGGATTACTAGTAGTTTTCTTCGGAGTCACCTAGTGCAG
Second: CAACAATACAGTTATTGGTAATTACAAGCTACTAGTATACCGGAGTCACCTAGTGCAG
The binding signal of the first is lower: 17600 fluorescence intensity (a.u.) for the first, 18600 fluorescence intensity (a.u.) for the second.

First: AGTTTGCTGCCCACTTCAGTAGGTTACAATACAATTATACCGGAGTCACCTAGTGCAG
Second: CCTTTCCCTCTCCACTCTCCACCATCCTCTGCAGCTGACTCGGAGTCACCTAGTGCAG
The binding signal of the first is higher: 65300 fluorescence intensity (a.u.) for the first, 3330 fluorescence intensity (a.u.) for the second.

First: CTGCGTTACTTCGACATTGCCCGACGTGTTGACTGTGTTGCGGAGTCACCTAGTGCAG
Second: GTGTGAGGTTCATGCTGGGCGGTGACGCGACGGCGGAGACCGGAGTCACCTAGTGCAG
The binding signal of the first is lower: 4070 fluorescence intensity (a.u.) for the first, 6730 fluorescence intensity (a.u.) for the second.

Compared with “CTAGAAGTTACCAAGGTACCAGAGCAGACACCTAAGCAGCCGGAGTCACCTAGTGCAG”, “AAGAAGAAGACGACGACGTGGCGAGCCAAGTAGCAGCAAACGGAGTCACCTAGTGCAG” is higher in binding signal: 3370 fluorescence intensity (a.u.) for the first, 3620 fluorescence intensity (a.u.) for the second.

Going from “GTTACGACAAGTGCCACAAACCAGCAGAAGCAAAGGTAGACGGAGTCACCTAGTGCAG” to “AGTATGAAAGACCTGAGGATGACCCGGATTATATTCCTATCGGAGTCACCTAGTGCAG”, the binding signal falls from 47900 fluorescence intensity (a.u.) to 3320 fluorescence intensity (a.u.).

First: GCAATGCATTTCAAATTCAGGACCCCATAGAGAAATCAACCGGAGTCACCTAGTGCAG
Second: AAAATCATACGAACGGAAAAGCAAAAGATAGAAGCCAAAACGGAGTCACCTAGTGCAG
The binding signal of the first is higher: 29200 fluorescence intensity (a.u.) for the first, 16500 fluorescence intensity (a.u.) for the second.

Going from “AAACAAAGTGGCACAGATAAAATGGAACATAGAAGTGGCACGGAGTCACCTAGTGCAG” to “GACACAAACAAAATCGAGAAGATGGCATACCTACCATACACGGAGTCACCTAGTGCAG”, the binding signal falls from 40700 fluorescence intensity (a.u.) to 22800 fluorescence intensity (a.u.).

Going from “GATAACCGTAACTAACCGGCTTGGTCAGCAAGCCAAAGTGCGGAGTCACCTAGTGCAG” to “CTTCCACTGACATGACACCAAGAGACCACTTTCTTTAATTCGGAGTCACCTAGTGCAG”, the binding signal falls from 6310 fluorescence intensity (a.u.) to 3250 fluorescence intensity (a.u.).

Compared with “ATAATGAACAATTTCTTTCCAAGCTACATGTAGACCAGAGCGGAGTCACCTAGTGCAG”, “ATTCTTGCTACCTATAATTGCAACATGACAGAGTGTTAAGCGGAGTCACCTAGTGCAG” is lower in binding signal: 40100 fluorescence intensity (a.u.) for the first, 3480 fluorescence intensity (a.u.) for the second.

First: CTTGTTTCACCTGTCATACACACGTTACGTCTTAGAGTCCCGGAGTCACCTAGTGCAG
Second: GTAGAAGACCGGCGGAAAGTGTGAGGAGGGTGACAAGGGGCGGAGTCACCTAGTGCAG
The binding signal of the first is higher: 5140 fluorescence intensity (a.u.) for the first, 3420 fluorescence intensity (a.u.) for the second.

Compared with “ATTTTGACTGATGTGACGTTTGCGTGGCTGGTTTGATTAGCGGAGTCACCTAGTGCAG”, “TGATTGCAACAGGTGGGCTGGTTTTGCGTCATTTGACCAGCGGAGTCACCTAGTGCAG” is higher in binding signal: 4770 fluorescence intensity (a.u.) for the first, 51900 fluorescence intensity (a.u.) for the second.

First: TACAGCGTCATTGCAAGAATGGTGACGGGGTTTGAGGTTGCGGAGTCACCTAGTGCAG
Second: CTTGTCGCATCTGAACGTGTCGAGTCACACCTGTGTGTTACGGAGTCACCTAGTGCAG
The binding signal of the first is lower: 6110 fluorescence intensity (a.u.) for the first, 8330 fluorescence intensity (a.u.) for the second.

First: TTGGCGTGTGTGCAGCATTTGCGGCGGCGGCTGAGAAAGACGGAGTCACCTAGTGCAG
Second: CATTGGTGGCGTAATGTGGTTGTTAGTGATTTGTTGCACCCGGAGTCACCTAGTGCAG
The binding signal of the first is higher: 31100 fluorescence intensity (a.u.) for the first, 3460 fluorescence intensity (a.u.) for the second.

Going from “TCAATCTGGCGGGGTTTATTTGTGACCCTCGATCGGTCAACGGAGTCACCTAGTGCAG” to “AATAAGTAAGGTGGTTTTAAAATTTGGGGAGAGCTAACAGCGGAGTCACCTAGTGCAG”, the binding signal rises from 4060 fluorescence intensity (a.u.) to 39100 fluorescence intensity (a.u.).

Compared with “GGAGGTGGGGATGGTGGGAGGTTTTGGTTTGGTAAAATAGCGGAGTCACCTAGTGCAG”, “TAAAATTTAAATTTTGGCTAATAAGTATAAGCATAACTGTCGGAGTCACCTAGTGCAG” is higher in binding signal: 4910 fluorescence intensity (a.u.) for the first, 34300 fluorescence intensity (a.u.) for the second.

Compared with “GCTACACTTAACGCTGTCCACAACTCCACATACGCGTTACCGGAGTCACCTAGTGCAG”, “ATTTCTAATGCCACGTTAACGCCACGTGGAAAGAAGACCGCGGAGTCACCTAGTGCAG” is higher in binding signal: 3330 fluorescence intensity (a.u.) for the first, 17900 fluorescence intensity (a.u.) for the second.

Compared with “GAACGGTAGAATGATTATTGCTCCTTCAGTTTTCGAGTAACGGAGTCACCTAGTGCAG”, “TGAACCGGCCGGTTTTCATGTGAACCGTGAACCGTAATAACGGAGTCACCTAGTGCAG” is lower in binding signal: 3320 fluorescence intensity (a.u.) for the first, 3240 fluorescence intensity (a.u.) for the second.

First: CTATGACGGGTCGAAAACGGAACCCGTCAAAGATGAGTTACGGAGTCACCTAGTGCAG
Second: TCCGTTCTGTTTATGAATAACGGTCGAAAACGTAATAACCCGGAGTCACCTAGTGCAG
The binding signal of the first is lower: 18300 fluorescence intensity (a.u.) for the first, 46300 fluorescence intensity (a.u.) for the second.

First: GTGGTACACGCATGCTGACTAATTAAGACCGACAGAATCCCGGAGTCACCTAGTGCAG
Second: AACATGAAAGCTCAAGAGCTCGTGCTGACGGCTGAGAATCCGGAGTCACCTAGTGCAG
The binding signal of the first is higher: 3390 fluorescence intensity (a.u.) for the first, 3150 fluorescence intensity (a.u.) for the second.

Going from “TATGGACACCATCCTTGTCATTGGGTTAGGACTGGCCTTACGGAGTCACCTAGTGCAG” to “TTCATCCTATCACATCAAATATTTGGATACATACATGGAGCGGAGTCACCTAGTGCAG”, the binding signal rises from 3630 fluorescence intensity (a.u.) to 45500 fluorescence intensity (a.u.).

Going from “GCCATCCAACTATTTTCATGGATCAACATCATAGTAGTATCGGAGTCACCTAGTGCAG” to “AAATAGTCACACATAAAATACTATTCATATTTTATCATCTCGGAGTCACCTAGTGCAG”, the binding signal rises from 3140 fluorescence intensity (a.u.) to 13500 fluorescence intensity (a.u.).

Compared with “TTGCTTGCGAGCAAAGGTGGAGTTCATGCCCTCATCATATCGGAGTCACCTAGTGCAG”, “AATATAATGGCCGCTCGCTGATGGGTGCGTCATGCACCCTCGGAGTCACCTAGTGCAG” is higher in binding signal: 3710 fluorescence intensity (a.u.) for the first, 4060 fluorescence intensity (a.u.) for the second.

First: ATCCCCGGTCATCTCGCCTCGTCTCGTCCCGTCCCTGCGCCGGAGTCACCTAGTGCAG
Second: TTGAGATATAATTGCTACGTAAGTGCCACGTCAATGCCACCGGAGTCACCTAGTGCAG
The binding signal of the first is lower: 3460 fluorescence intensity (a.u.) for the first, 21400 fluorescence intensity (a.u.) for the second.

Going from “GCTCGAATTGCCACGTAAGCGCCACGTCAATGCCACGTCACGGAGTCACCTAGTGCAG” to “ATCGAATTGTCACGTAAGCGCCACGTCAATGCTACGTCAGCGGAGTCACCTAGTGCAG”, the binding signal falls from 65500 fluorescence intensity (a.u.) to 26100 fluorescence intensity (a.u.).

Going from “GATATAATTGCCACGTAAGCGCCACGTCAATGCCACGTGCCGGAGTCACCTAGTGCAG” to “CTGGATCGAATTGCCACGTAAGCGCCACGTCAGTGCCACACGGAGTCACCTAGTGCAG”, the binding signal falls from 52100 fluorescence intensity (a.u.) to 20700 fluorescence intensity (a.u.).

Going from “TTTTCGATATATAATTGCCACGTAAGCGTCACGTCAATGCCGGAGTCACCTAGTGCAG” to “CGAGATATAATTGCCATGTCATTGCCACGTCAATGTCACGCGGAGTCACCTAGTGCAG”, the binding signal rises from 34300 fluorescence intensity (a.u.) to 49600 fluorescence intensity (a.u.).

First: CCGGATCGAATTGCCACGTAAGCGTCACGTCACTGCCACACGGAGTCACCTAGTGCAG
Second: TTTTCCGGATCGAATTGCCACGTAAGCGCCACGTCAATGACGGAGTCACCTAGTGCAG
The binding signal of the first is lower: 17100 fluorescence intensity (a.u.) for the first, 48300 fluorescence intensity (a.u.) for the second.

First: CCAATATATAATTGCCACGTCATCGCCGCGTCAATGCCACCGGAGTCACCTAGTGCAG
Second: GCTGAGATATAGTTGCCACGTAAGCGCCACGTCAATGCTACGGAGTCACCTAGTGCAG
The binding signal of the first is lower: 28100 fluorescence intensity (a.u.) for the first, 33000 fluorescence intensity (a.u.) for the second.

For “TCGGATCGAATTGCCACGTAAGCGCCACGTCGATGCCACACGGAGTCACCTAGTGCAG”, the binding signal was 33000 fluorescence intensity (a.u.).
